According to the supplement of paper PMC10849652:
Targets with a hit are over-represented here; the source holds about 8,800 in all. About 0.5% of all pairs of compound and target were hits. Unmarked numbers belong to inactive results.

Key:
Assay in all cases: log2 fold change, soluble protein after heating vs DMSO (PISA); higher = thermal stabilisation; K562 lysate, 10 uM; active = over 0.2 and 3.5 SD of the protein, either way, in both replicates (recomputed)
vemurafenib = compound: CCCS(=O)(=O)Nc1ccc(F)c(C(=O)c2c[nH]c3ncc(-c4ccc(Cl)cc4)cc23)c1F [vemurafenib]
Procedure, shortened: (§1)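 Soluble protein was defined as the supernatant remaining after 21,000xg for 90 min, following pooling of heated aliquots and adjustment to 0.5% NP-40 at 4°C. Before that, crude K562 extract at 1 mg/mL protein in PBS pH 7.4 with 1 mM MgCl2 was treated with 10 μM compound for 30 min and heated for 3 min across 48°C-58°C. Quantification used TMTpro 16plex LC-MS/MS with channel sums equalised, and values are log-two fold changes in thermal stability relative to solvent controls from duplicates.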

[1] = compound: CCCS(=O)(=O)Nc1ccc(F)c(C(=O)c2c[nH]c3ncc(Cl)cc23)c1F
Procedure, shortened: as §1

barasertib = compound: CCN(CCCOc1ccc2c(Nc3cc(CC(=O)Nc4cccc(F)c4)[nH]n3)ncnc2c1)CCOP(=O)(O)O [barasertib]
Procedure, shortened: as §1

[2] = compound: CC[C@@H]1C(=O)N(C)c2cnc(Nc3ccc(C(=O)NC4CCN(C)CC4)cc3OC)nc2N1C1CCCC1
Procedure, shortened: as §1

volasertib = compound: CC[C@@H]1C(=O)N(C)c2cnc(Nc3ccc(C(=O)N[C@H]4CC[C@H](N5CCN(CC6CC6)CC5)CC4)cc3OC)nc2N1C(C)C [volasertib]
Procedure, shortened: as §1

[3] = compound: CCn1c(C(=O)N(C2CC2)C2CC2)cc2c3c(ncn3C)c(Nc3cc(C)n(C)n3)nc21
Procedure, shortened: as §1

[4] = compound: CCn1cc(-c2ccnc3[nH]c(-c4cccc(CN(C)C)c4)cc23)c(-c2ccc(NC(=O)N(C)C)cc2)n1
Procedure, shortened: as §1

[5] = compound: CN1CCC(CNc2ccc3ncc(-c4cccc(OC(F)(F)F)c4)n3n2)CC1
Procedure, shortened: as §1

saracatinib = compound: CN1CCN(CCOc2cc(OC3CCOCC3)c3c(Nc4c(Cl)ccc5c4OCO5)ncnc3c2)CC1 [saracatinib]
Procedure, shortened: as §1

sotrastaurin = compound: CN1CCN(c2nc(C3=C(c4c[nH]c5ccccc45)C(=O)NC3=O)c3ccccc3n2)CC1 [sotrastaurin]
Procedure, shortened: as §1

alvocidib = compound: CN1CC[C@H](c2c(O)cc(O)c3c(=O)cc(-c4ccccc4Cl)oc23)[C@H](O)C1 [alvocidib]
Procedure, shortened: as §1

Tubastatin A = compound: CN1CCc2c(c3ccccc3n2Cc2ccc(C(=O)NO)cc2)C1 [Tubastatin A]
Procedure, shortened: as §1

[6] = compound: CNC(=O)C1=CC=CC=C1NC2=NC(=NC=C2Cl)NC3=C(C=C(C=C3)N4CCOCC4)OC
Procedure, shortened: as §1

defactinib = compound: CNC(=O)c1ccc(Nc2ncc(C(F)(F)F)c(NCc3nccnc3N(C)S(C)(=O)=O)n2)cc1 [defactinib]
Procedure, shortened: as §1

[7] = compound: CNc1nc(-c2ccc3c(N)n[nH]c3c2)cc(N2C[C@@H](C(=O)NC3CCCCC3)CC[C@H]2C)n1
Procedure, shortened: as §1

encorafenib = compound: COC(=O)N[C@@H](C)CNc1nccc(-c2cn(C(C)C)nc2-c2cc(Cl)cc(NS(C)(=O)=O)c2F)n1 [encorafenib]
Procedure, shortened: as §1

[8] = compound: COC(=O)[C@H](CCSC)NC(=O)C1=C(C=C(C=C1)NC[C@H](CS)N)C2=CC=CC=C2
Procedure, shortened: as §1

alisertib = compound: COc1cc(Nc2ncc3c(n2)-c2ccc(Cl)cc2C(c2c(F)cccc2OC)=NC3)ccc1C(=O)O [alisertib]
Procedure, shortened: as §1

[9] = compound: COc1cc2nc(-c3cc(F)ccc3O)nc(N[C@@H]3CNC[C@H]3C(C)(C)O)c2cc1OC
Procedure, shortened: as §1

gefitinib = compound: COc1cc2ncnc(Nc3ccc(F)c(Cl)c3)c2cc1OCCCN1CCOCC1 [gefitinib]
Procedure, shortened: as §1

Chain of UniProt O00767 (O00767 whole entry, looked up): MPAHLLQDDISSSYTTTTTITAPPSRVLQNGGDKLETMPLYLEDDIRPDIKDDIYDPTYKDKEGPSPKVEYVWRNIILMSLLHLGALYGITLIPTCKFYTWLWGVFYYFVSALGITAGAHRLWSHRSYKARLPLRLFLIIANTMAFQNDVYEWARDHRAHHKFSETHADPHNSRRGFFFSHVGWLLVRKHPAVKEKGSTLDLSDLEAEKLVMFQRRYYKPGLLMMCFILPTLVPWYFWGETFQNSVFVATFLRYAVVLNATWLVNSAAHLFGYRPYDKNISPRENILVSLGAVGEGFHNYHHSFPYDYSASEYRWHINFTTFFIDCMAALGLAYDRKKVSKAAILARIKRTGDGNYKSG
Chain of UniProt Q9HBH5 (Q9HBH5 whole entry, looked up): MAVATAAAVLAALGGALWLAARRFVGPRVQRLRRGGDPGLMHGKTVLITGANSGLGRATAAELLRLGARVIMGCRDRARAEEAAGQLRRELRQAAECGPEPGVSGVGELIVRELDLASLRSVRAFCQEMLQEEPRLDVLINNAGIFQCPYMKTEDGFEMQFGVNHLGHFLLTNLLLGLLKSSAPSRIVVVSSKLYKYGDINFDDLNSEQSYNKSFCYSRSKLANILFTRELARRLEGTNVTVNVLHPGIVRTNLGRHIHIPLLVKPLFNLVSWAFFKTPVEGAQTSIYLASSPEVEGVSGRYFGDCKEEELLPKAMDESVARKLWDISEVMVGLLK
Chain of UniProt Q5HYI8 (Q5HYI8 whole entry, looked up): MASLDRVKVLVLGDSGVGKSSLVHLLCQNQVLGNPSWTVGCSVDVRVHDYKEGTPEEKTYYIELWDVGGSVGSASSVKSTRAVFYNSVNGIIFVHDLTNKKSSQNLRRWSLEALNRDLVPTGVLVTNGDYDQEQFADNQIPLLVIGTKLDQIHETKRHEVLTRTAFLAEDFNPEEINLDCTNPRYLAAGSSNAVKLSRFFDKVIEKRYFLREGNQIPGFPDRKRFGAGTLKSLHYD
Chain of UniProt O15541 (O15541 whole entry, looked up): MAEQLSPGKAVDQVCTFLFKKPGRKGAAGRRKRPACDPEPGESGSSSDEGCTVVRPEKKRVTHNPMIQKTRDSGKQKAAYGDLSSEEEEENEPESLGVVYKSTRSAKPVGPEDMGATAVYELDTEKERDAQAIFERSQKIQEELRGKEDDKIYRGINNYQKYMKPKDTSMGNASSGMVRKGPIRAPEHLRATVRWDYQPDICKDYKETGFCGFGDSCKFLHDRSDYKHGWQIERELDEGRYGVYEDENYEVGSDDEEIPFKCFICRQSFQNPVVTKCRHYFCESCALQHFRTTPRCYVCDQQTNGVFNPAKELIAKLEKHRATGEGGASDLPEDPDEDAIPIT
Chain of UniProt Q6NUM9 (Q6NUM9 whole entry, looked up): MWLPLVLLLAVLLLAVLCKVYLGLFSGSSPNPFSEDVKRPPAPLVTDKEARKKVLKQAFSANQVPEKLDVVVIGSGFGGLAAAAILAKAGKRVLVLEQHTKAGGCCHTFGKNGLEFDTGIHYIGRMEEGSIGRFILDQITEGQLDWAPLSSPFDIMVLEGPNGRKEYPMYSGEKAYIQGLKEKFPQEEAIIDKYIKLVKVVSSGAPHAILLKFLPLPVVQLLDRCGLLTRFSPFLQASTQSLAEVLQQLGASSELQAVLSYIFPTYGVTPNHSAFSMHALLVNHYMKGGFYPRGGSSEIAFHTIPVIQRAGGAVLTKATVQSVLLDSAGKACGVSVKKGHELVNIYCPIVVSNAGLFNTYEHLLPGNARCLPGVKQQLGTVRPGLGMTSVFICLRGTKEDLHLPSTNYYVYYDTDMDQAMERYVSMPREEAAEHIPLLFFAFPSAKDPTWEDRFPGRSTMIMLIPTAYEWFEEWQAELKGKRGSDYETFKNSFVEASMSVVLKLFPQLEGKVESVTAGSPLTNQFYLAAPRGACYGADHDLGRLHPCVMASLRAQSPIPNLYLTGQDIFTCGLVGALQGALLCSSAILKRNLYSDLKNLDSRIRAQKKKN
Chain of UniProt Q8WZA2 (Q8WZA2 whole entry, looked up): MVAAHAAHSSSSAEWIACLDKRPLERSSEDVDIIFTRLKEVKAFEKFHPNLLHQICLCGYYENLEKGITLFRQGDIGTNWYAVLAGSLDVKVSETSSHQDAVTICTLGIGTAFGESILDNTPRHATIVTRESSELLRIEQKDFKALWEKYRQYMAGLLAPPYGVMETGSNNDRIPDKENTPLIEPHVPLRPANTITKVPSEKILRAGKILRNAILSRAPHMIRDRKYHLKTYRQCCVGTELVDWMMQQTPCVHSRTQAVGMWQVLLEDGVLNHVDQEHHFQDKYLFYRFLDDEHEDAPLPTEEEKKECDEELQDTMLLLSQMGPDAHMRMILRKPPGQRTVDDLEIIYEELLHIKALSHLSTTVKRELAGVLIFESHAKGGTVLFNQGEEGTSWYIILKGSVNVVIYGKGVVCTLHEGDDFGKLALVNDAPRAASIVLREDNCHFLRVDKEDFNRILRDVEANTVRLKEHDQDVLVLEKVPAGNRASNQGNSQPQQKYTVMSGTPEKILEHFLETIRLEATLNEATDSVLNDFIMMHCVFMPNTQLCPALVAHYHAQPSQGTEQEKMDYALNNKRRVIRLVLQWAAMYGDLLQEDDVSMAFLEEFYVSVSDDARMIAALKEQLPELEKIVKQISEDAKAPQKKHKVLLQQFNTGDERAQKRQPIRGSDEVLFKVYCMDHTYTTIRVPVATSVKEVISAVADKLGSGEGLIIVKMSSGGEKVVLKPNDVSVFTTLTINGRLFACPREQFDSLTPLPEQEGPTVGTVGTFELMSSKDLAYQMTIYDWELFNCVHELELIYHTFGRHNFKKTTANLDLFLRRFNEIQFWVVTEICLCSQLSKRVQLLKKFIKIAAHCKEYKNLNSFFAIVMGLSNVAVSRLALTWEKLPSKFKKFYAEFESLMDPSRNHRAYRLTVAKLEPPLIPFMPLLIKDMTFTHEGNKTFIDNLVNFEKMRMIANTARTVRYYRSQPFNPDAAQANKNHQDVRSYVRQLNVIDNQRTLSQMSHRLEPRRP
Chain of UniProt P55735 (P55735 whole entry, looked up): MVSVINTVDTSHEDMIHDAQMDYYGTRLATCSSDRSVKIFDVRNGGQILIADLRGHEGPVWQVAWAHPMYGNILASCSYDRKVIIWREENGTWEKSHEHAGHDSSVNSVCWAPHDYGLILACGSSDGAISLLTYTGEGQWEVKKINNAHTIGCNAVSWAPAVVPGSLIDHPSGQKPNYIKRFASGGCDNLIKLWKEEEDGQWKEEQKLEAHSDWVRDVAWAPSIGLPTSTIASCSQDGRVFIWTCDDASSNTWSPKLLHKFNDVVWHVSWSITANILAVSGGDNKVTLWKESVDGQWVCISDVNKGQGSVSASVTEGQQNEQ
Chain of UniProt Q9UPU9 (Q9UPU9 whole entry, looked up): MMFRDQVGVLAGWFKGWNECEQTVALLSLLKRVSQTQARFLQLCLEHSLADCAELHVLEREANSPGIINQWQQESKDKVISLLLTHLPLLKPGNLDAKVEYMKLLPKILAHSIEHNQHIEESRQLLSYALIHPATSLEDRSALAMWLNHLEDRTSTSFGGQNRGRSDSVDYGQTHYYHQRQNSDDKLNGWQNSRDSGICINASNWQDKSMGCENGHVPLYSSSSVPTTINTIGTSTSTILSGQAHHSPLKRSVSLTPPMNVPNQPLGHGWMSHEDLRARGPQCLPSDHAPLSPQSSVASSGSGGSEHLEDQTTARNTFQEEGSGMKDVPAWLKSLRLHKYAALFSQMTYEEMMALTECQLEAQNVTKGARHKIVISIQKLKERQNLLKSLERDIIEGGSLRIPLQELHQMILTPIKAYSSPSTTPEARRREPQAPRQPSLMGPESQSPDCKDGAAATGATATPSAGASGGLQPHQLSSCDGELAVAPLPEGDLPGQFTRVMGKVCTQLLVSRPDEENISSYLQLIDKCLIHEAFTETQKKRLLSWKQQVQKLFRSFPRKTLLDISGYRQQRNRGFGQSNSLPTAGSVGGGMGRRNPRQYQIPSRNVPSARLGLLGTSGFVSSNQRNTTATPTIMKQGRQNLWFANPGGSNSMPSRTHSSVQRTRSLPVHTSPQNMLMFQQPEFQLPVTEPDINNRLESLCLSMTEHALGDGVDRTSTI

| Target | log2 fold change (vemurafenib) | log2 fold change [1] | log2 fold change (barasertib) | log2 fold change [2] | log2 fold change (volasertib) | log2 fold change [3] | log2 fold change [4] | log2 fold change [5] | log2 fold change (saracatinib) | log2 fold change (sotrastaurin) | log2 fold change (alvocidib) | log2 fold change (Tubastatin A) | log2 fold change [6] | log2 fold change (defactinib) | log2 fold change [7] | log2 fold change (encorafenib) | log2 fold change [8] | log2 fold change (alisertib) | log2 fold change [9] | log2 fold change (gefitinib) |
| --- | --- | --- | --- | --- | --- | --- | --- | --- | --- | --- | --- | --- | --- | --- | --- | --- | --- | --- | --- | --- |
| SEC13 isoform 3 (UniProt P55735) | -0.001 | -0.004 | -0.031 | -0.013 | 0.007 | 0.003 | 0.507 (active) | -0.042 | -0.027 | -0.015 | 0.107 | 0.029 | -0.024 | -0.06 | -0.064 | 0.002 | -0.039 | 0.02 | -0.004 | 0.03 |
| RAP1B (UniProt F5GZG1) | 0.025 | -0.069 | 0.043 | -0.013 | -0.015 |  | 0.471 | 0.041 | 0.094 | -0.038 | -0.118 |  | 0.01 | -0.05 | -0.104 | 0.056 | 0.124 | 0.059 | 0.002 | 0.071 |
| RABL3 (UniProt Q5HYI8) | 0.043 | 0.024 | 0.033 | -0.072 | -0.045 | 0.632 | -0.045 | -0.032 | 0.018 | 0.069 | -0.023 | -0.193 | 0.154 | 0 | -0.021 | 0.02 | -0.01 | -0.036 | -0.038 | 0.005 |
| RDH14 (UniProt Q9HBH5) | 0.038 | 0.026 | -0.007 | -0.076 | -0.022 | 0.009 | -0.228 | 0.061 | -0.015 | 0.074 | -0.001 | -0.033 | 0.088 | -0.044 | -0.123 | -0.028 | -0.199 | 0.07 | -0.043 | -0.07 |
| RAPGEF4 (UniProt Q8WZA2) | 0.157 | 0.077 | 0.022 | 0.174 | 0.049 | -0.259 | -0.887 (active) | 0.391 | 0.037 | 0.001 | -0.367 | 0.156 | 0.061 | -0.023 | 0.433 | 0.018 | 0.147 |  | 0.196 |  |
| SAMD4A (UniProt Q9UPU9) | -0.032 | -0.376 | 0.005 | 0.05 | 0.014 | -0.292 | 1.12 | 0.115 | 0.07 | 0.01 | 0.039 | -0.428 | -0.01 | 0.001 | 0.04 | 0.009 | -0.032 |  | 0.035 |  |
| RETSAT (UniProt Q6NUM9) | 0.115 | 0.039 | 0.076 | 0 | -0.087 | -0.297 | -0.318 | 0.116 | 0.108 | -0.119 | -0.114 | 0.179 | -0.071 | -0.045 | 0.402 | 0.079 | 0.025 |  | -0.059 |  |
| RNF113A (UniProt O15541) | 0.021 | -0.012 | -0.042 | 0.04 | 0.009 | -0.056 | -0.021 | 0.017 | 0.031 | -0.056 | -0.062 | 0.05 | 0.014 | -0.013 | 0.022 | -0.019 | -0.017 | -0.015 | 0.015 | 0.004 |
| SCD (UniProt O00767) | -0.03 | 0.111 | 0.042 | 0.006 | 0.098 | -0.082 | -0.504 (active) | 0.212 | 0.071 | 0.084 | -0.138 | -0.015 | -0.014 | -0.02 | -0.091 | -0.097 | 0.076 | 0.006 | 0.004 | 0.011 |
